# Bioassay records from PubChem.
# Pol iota inh: qHTS for Inhibitors of Polymerase Iota. DNA polymerase iota (Homo sapiens), Q9UNA4. Potency, µM (series often up to 115 µM), without a hit: at the top dose activity, negative = inhibition, most hits filed as inhibitors. 390,000 compounds, 1% hits. Pol iota fluorescent replication assay, 10 min; note: potency is the fitted concentration of half-maximal effect
#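 Fluorescent replication assay read twice, at 0 min and 10 min after adding 50 nM (final) substrate. Enzyme (10 nM) and compounds were first incubated 15 min at room temperature; enzyme-free buffer wells were negative controls.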
# PI5P4K alpha inh: qHTS for Inhibitors of phosphatidylinositol 5-phosphate 4-kinase (PI5P4K); PI5P4Kalpha enzyme, ADP-Glo luminescence, 60 min; hits give low values; AID 652105, 2013; Phosphatidylinositol 5-phosphate 4-kinase type-2 alpha (Homo sapiens), P48426; 330,000 compounds, 1.2% hits; max response, %; active = max response of -50% or lower; inconclusive = between -30% and -50%; inactive = -30% or higher; note: value at the top dose of about 77 µM; % is set by controls: 0 for no effect and ±100 for the full control effect
#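 PI5P4Kalpha ADP-Glo assay; 5 microM ATP final; 60 min RT reaction; HEPES pH 7.4/EGTA/CHAPS, 5% DMSO; controls lacking substrate or enzyme; luminescent end-point.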
# Pol eta inh: qHTS for Inhibitors of Polymerase Eta; DNA polymerase eta (Homo sapiens), Q9Y253; recombinant Pol eta, fluorescent DNA replication assay; Potency, µM (top dose mostly 114 µM), inactives show at the highest dose activity change, negative = inhibition, hits mostly inhibitors; 390,000 compounds, 1.2% hits; AID 588591, 2011; note: potency is the fitted concentration of half-maximal effect; % is set by controls: 0 for no effect and ±100 for the full control effect
# Target sequence (Q9Y253 whole entry, looked up): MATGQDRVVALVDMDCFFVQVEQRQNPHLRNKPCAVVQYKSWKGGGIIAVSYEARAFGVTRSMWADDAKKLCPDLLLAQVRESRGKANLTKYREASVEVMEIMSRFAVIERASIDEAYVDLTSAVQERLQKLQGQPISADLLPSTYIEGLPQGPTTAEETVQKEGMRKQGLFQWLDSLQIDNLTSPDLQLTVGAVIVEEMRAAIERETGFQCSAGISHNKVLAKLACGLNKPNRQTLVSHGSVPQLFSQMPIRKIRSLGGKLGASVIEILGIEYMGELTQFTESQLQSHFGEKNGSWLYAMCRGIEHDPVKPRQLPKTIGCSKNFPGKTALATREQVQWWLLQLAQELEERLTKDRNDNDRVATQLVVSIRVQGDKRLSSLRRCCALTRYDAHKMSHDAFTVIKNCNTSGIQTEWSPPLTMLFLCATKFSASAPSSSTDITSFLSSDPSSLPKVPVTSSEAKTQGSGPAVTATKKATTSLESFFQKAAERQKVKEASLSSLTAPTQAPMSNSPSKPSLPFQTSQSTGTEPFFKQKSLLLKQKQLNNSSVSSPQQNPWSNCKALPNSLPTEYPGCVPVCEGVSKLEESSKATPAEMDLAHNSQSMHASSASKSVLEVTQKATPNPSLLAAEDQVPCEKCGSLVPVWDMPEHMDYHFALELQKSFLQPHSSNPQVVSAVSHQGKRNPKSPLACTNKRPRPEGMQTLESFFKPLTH
#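 Fluorescent replication assay: 50 nM final substrate added after a 15 min room-temperature compound preincubation with 10 nM enzyme. Signal taken at 0 min and again at 10 min.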
# WRN inhibitor: qHTS for Inhibitors of WRN Helicase. 360,000 compounds, 0.46% hits. Bifunctional 3'-5' exonuclease/ATP-dependent helicase WRN (Homo sapiens), Q14191. WRN helicase unwinding, fluorescent forked duplex, kinetic. Potency, µM (series often up to 114 µM), for the others: at the top dose activity change, negative = inhibition, usual class: inhibitors; note: potency is the fitted concentration of half-maximal effect; % is set by controls: 0 for no effect and ±100 for the full control effect; nearly all actives have a fitted effect of over 55% in size
#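 WRN at 20 nM final preincubated with compound 15 min at room temperature; reaction started with 100 nM fluorophore/quencher forked duplex oligonucleotide and 2 mM ATP final. Unwinding followed kinetically by red fluorescence (ex 525, em 598 nm).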
# Pol kappa inh: qHTS for Inhibitors of Polymerase Kappa. purified Pol kappa, fluorescent DNA synthesis assay, 10 min. DNA polymerase kappa (Homo sapiens), Q9UBT6. 400,000 compounds, 0.53% hits. AID 588579, 2011. Potency, µM (series often up to 107 µM), without a hit: top-dose activity, negative = inhibition, usual class: inhibitors; note: potency is the fitted concentration of half-maximal effect; % is set by controls: 0 for no effect and ±100 for the full control effect
#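 Activity was followed as the change in fluorescence between reads at 0 and 10 min after starting the reaction with 50 nM substrate. Beforehand, 10 nM polymerase had been preincubated with compound for 15 min at room temperature.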
# POLB inh: qHTS Assay for Inhibitors of DNA Polymerase Beta. Pol beta primer extension/strand displacement, fluorescence kinetic. Potency, µM (top dose mostly 114 µM), for the others: top-dose activity change, negative = inhibition, hits mostly inhibitors. 340,000 compounds, 1.3% hits. AID 485314, 2010; note: potency is the fitted concentration of half-maximal effect; % is set by controls: 0 for no effect and ±100 for the full control effect
#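 Human Pol beta at 10 nM; strand-displacement substrate 50 nM final. Compound exposure 15 min at room temperature before start, reaction 10 min at room temperature.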
# * marks the source's active call; other numbers are inactive results; ? = inconclusive; . = no result given; ! = not confirmed by another sample; [ ] = remark or other dose. Only some compounds are listed: those with a hit (about 2.8% of all), similar ones and a draw of the others. Unless noted, calls come from the whole dose curve; as a rule, active = well fitted curve in the direction sought with a large enough effect; inconclusive = small, poorly fitted or top-dose-only effect, or another doubt; inactive = no such curve, though single readings can be large; an effect the other way counts as inactive or inconclusive.
SMILES,Pol iota inh,PI5P4K alpha inh,Pol eta inh,WRN inhibitor,Pol kappa inh,POLB inh
Cc1nc2cc(NC(=O)NCCC3=CCCCC3)ccc2o1,89µM*,.,5%,-3%[57.1 µM],7%,7%
CCCCCOc1ccc(C2C(C(=O)c3ccc(C)o3)=C(O)C(=O)N2c2cc(C)on2)cc1 (stereo not given),12%,-55*,-25%,0%,6%,-9%
O=c1c2cc(N3CCOCC3)ccc2[nH]c(=S)n1Cc1ccco1,10µM*,.,89µM*,?,79µM*,?
CCc1cccc2c(C(=O)COC(=O)c3cccc(S(=O)(=O)N(C)C4CCCCC4)c3)c[nH]c12,7%,-68*,-22%,-7%,-2%,-1%
CCOc1ccccc1C(=O)OCC(=O)Nc1cccc(S(=O)(=O)NC2=NCCCCC2)c1,5%,2,-13%,-4%,-19%,.
O=C(O)c1cc(O)c2c(c1)[C@H]([C@H]1c3cc(C(=O)O)cc(O)c3C(=O)c3c(O[C@@H]4OC(CO)C(O)C(O)C4O)cccc31)c1cccc(O[C@@H]3OC(CO)C(O)C(O)C3O)c1C2=O (stereo not given in full),.,.,.,.,0.89µM*,.
Cc1ccc2c(c1)C(=O)OC(C(=O)Nc1ccc(C(=O)O)cc1)C2 (stereo not given),89µM*,.,-1%,.,-24%,11%
CCN(CC)CCCC(C)Nc1c2ccc(Cl)cc2nc2ccc(OC)cc12 (stereo not given),7.9µM*,.,?,.,8.9µM*,16µM*
COc1ccc(S(=O)(=O)NCCSCc2ccco2)cc1OC,45µM*,.,?,-2%[11.6 µM],-27%,40µM*
COc1ccccc1CNc1nc(NC(C)C)nc2ccsc12,.,?,.,-7%[57.1 µM],.,.
CC[C@]12c3[nH]c4cc(-c5ccco5)ccc4c3CCN1C(=O)[C@@H](CC(=O)NCc1ccco1)C[C@@H]2C(=O)N1CCN(C(=O)c2ccco2)CC1,50µM*,-3,-9%,-3%[11.6 µM],-12%,.
Cc1cccc(C)c1-n1cccc1/C=C1/C(=N)N2C(=NC1=O)SN=C2S(C)(=O)=O,65%,-22,79µM*,-12%[11.6 µM],-7%,?
CCc1ccc(Cn2c(CNS(=O)(=O)c3ccc([N+](=O)[O-])cc3)nc3cccnc32)cc1,-24%,.,-24%,.,-2%[60.1 µM],0%
CCc1ccc(NC(=O)CSc2nc(NS(=O)(=O)c3ccccc3)cc(=O)[nH]2)cc1,29%,0,-21%,-6%,-7%,20µM*
CCn1c(SCC(=O)Nc2sccc2C(N)=O)nnc1C1CC1,56µM*,?,-9%,2%[11.6 µM],?,.
CCOC(=O)C(=CNNc1cccc(Cl)c1)C(=O)OCC,102%,9,-3%,50µM*,-15%,-3%
Cc1ccc(CN(Cc2ccco2)c2cnc(S(C)(=O)=O)nc2C(=O)Nc2ccccc2Br)o1,11%,.,-19%,.,-20%,3%
O=C(Nc1ccc(Br)cc1)c1ccc(-n2cnnn2)cc1,?,3,-17%,6%,-1%,15%
N#Cc1nc(-c2ccccc2)cc(-c2ccccc2)n1,-10%,.,.,.,-9%,.
CCC(=O)N1c2ccccc2CC1C(=O)NCc1cccc(OC)c1OC (stereo not given),?,.,-1%,.,-8%[60.1 µM],-7%
Cc1oc2ncn(CC(C)C)c(=O)c2c1C(=O)N1CCN(c2cccc(C(F)(F)F)c2)CC1,38%,.,-23%,.,1%,1%
COc1ccccc1NC(=O)C1CCN(S(=O)(=O)c2ccc3c(c2)oc(=O)n3C)CC1,-2%,.,2%,.,-6%,26%
COCCN=c1scc(-c2ccccc2)n1/N=C/c1c[nH]c2ccccc12,-7%,21,-8%,-12%,-15%,14%
CC1(C)Cc2c(C#N)c(N)n(-c3ccccc3)c(=S)c2CO1,70%,0,-8%,0%,-20%,-1%
COc1ccc(C)cc1NC(=O)CSc1nnc(-c2ccco2)n1N,23%,5,13%,-3%,-28%,-2%
COc1ccc(N=c2ssnc2Cl)cc1,?,-83*,-8%,?,7%,2%
